Laboratory results reported in PubChem BioAssay (EPA / NIEHS).
Inconclusive results are not listed. The source made the active and inactive calls. Rule for the calls, unless noted: active = hit-call score of the fitted dose curve at least 0.9, where 1 is the maximum; inconclusive = response in the unintended direction; inactive = score below 0.9.

Tests used:
[1] = read-out: Cellular tumor antigen p53 (Homo sapiens) (UniProt P04637); experiment: LTEA_HepaRG_TP53: Life Technologies and Expression Analysis (LTEA) Assay for Tumor Protein P53 (TP53) using HepaRG (AID 2283537; active = hit-call score of the fitted dose curve at least 0.9, where 1 is the maximum; inactive = score below 0.9); settings: mRNA level, 48 h; actives raise or lower the signal
Procedure, shortened: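 TP53 transcript measured by qRT-PCR, normalized to three housekeeping genes, after 48 h treatment of human HepaRG cultures with chemicals from 100 uM downward in half-log steps (0.5% DMSO vehicle, serum-free induction medium). Up- or down-regulation fitted against DMSO.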

[2] = read-out: UDP glucuronosyltransferase (UGT1A1), UGT1A1 (gene 54658); experiment: LTEA_HepaRG_UGT1A1: Life Technologies and Expression Analysis (LTEA) Assay for UDP glucuronosyltransferase (UGT1A1) using HepaRG (AID 2283538; active = hit-call score of the fitted dose curve at least 0.9, where 1 is the maximum; inactive = score below 0.9); settings: mRNA level, 48 h; actives raise or lower the signal
Procedure, shortened: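 Readout is UGT1A1 transcript level by qRT-PCR, normalized to three housekeeping genes, after 48 h chemical treatment of HepaRG cells. Concentrations ran from 100 uM down in half-log steps with 0.5% DMSO, and gain or loss relative to DMSO was fitted.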

[3] = read-out: UDP glucuronosyltransferase (UGT1A6), UGT1A6 (gene 54578); experiment: LTEA_HepaRG_UGT1A6: Life Technologies and Expression Analysis (LTEA) Assay for UDP glucuronosyltransferase (UGT1A6) using HepaRG (AID 2283539; active = hit-call score of the fitted dose curve at least 0.9, where 1 is the maximum; inactive = score below 0.9); settings: mRNA level, 48 h; actives raise or lower the signal
Procedure, shortened: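 Expression was quantified by TaqMan qRT-PCR on Fluidigm arrays with ACTB/GAPDH/POLR2A normalization and bidirectional fitting against 0.5% DMSO. HepaRG cells (~100,000/well) were treated in duplicate for 48 h at eight half-log concentrations up to 100 uM in serum-free induction medium.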

[4] = read-out: X-box binding protein 1 (XBP1), XBP1 (gene 7494); experiment: LTEA_HepaRG_XBP1: Life Technologies and Expression Analysis (LTEA) Assay for X-box binding protein 1 (XBP1) using HepaRG (AID 2283540; active = hit-call score of the fitted dose curve at least 0.9, where 1 is the maximum; inactive = score below 0.9); settings: mRNA level, 48 h; actives raise or lower the signal
Procedure, shortened: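 XBP1 transcript by qRT-PCR (housekeeping-normalized: ACTB, GAPDH, POLR2A) after 48 h chemical treatment of HepaRG cells, 8-point half-log series topping at 100 uM, vehicle 0.5% DMSO. Gain and loss of signal fitted relative to DMSO.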

[5] = LTEA_HepaRG_LDH_cytotoxicity: Cytotoxicity Assessment in the Life Technologies and Expression Analysis (LTEA) Assay (AID 2283563)
Procedure, shortened: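 LDH release into culture medium read after 48 h chemical treatment of HepaRG cells. Duplicate wells, eight-point half-log series topping at 100 uM, 0.5% DMSO vehicle and baseline.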

[6] = ATG_XTT_Cytotoxicity: Cytotoxicity Assessment in the Attagene TRANS-FACTORIAL HepG2 Assay (AID 2283584)
Procedure, shortened: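 Viability endpoint from XTT after 24 h chemical exposure of reporter-transfected human HepG2 liver cells; signal loss fitted relative to DMSO negative control.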

[7] = TOX21_p53_BLA_p2_viability: Viability Assessment in the Tox21 HCT-116 p53 Agonism Beta-lactamase Assay, Phase 2 (AID 2283591);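 note: compound exposure lasted 16 h at 37 °C; actives lower the ATP signal meaning cytotoxicity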
Procedure, shortened: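 HCT-116 p53-bla cells (4000/well) rested 5 h at 37C, then received compounds in DMSO (217-fold dilution) for 16 h at 37C, 5% CO2. After the CCF4 read, CellTiter-Glo was added; ATP luminescence was read after 30 min at room temperature.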

[8] = molecular target: Cellular tumor antigen p53 (Homo sapiens) (UniProt P04637); experiment: TOX21_p53_BLA_p3_ratio: Tox21 HCT-116 p53 Agonism Beta-lactamase Assay, Ratio, Phase 3 (AID 2283596)
Procedure, shortened: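 HCT116 p53-bla cells (4000/well) given compound in DMSO (217-fold dilution) after 5 h, incubated 16 h at 37C. CCF4-AM substrate 2 h at room temperature; 460/530 nm emission ratio, gain fitted against DMSO.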

[9] = TOX21_p53_BLA_p4_viability: Viability Assessment in the Tox21 HCT-116 p53 Agonism Beta-lactamase Assay, Phase 4 (AID 2283597);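 note: hits lower the luminescence signal meaning cytotoxicity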
Procedure, shortened: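 Following a 16 h exposure at 37C, the treated HCT116 wells were first read for the FRET ratio. They were then lysed with CellTiter-Glo, and ATP luminescence was recorded after 30 min at room temperature.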

[10] = molecular target: Cellular tumor antigen p53 (Homo sapiens) (UniProt P04637); experiment: TOX21_p53_BLA_p5_ratio: Tox21 HCT-116 p53 Agonism Beta-lactamase Assay, Ratio, Phase 5 (AID 2283599)
Procedure, shortened: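 HCT-116 cells carrying a p53-inducible beta-lactamase reporter were seeded at 4000 cells/well and dosed after 5 h with compound in DMSO (217-fold dilution). After 16 h at 37C, CCF4-AM substrate was added for 2 h, and the 460/530 nm emission ratio was scored as gain-of-signal versus DMSO.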

[11] = molecular target: Cellular tumor antigen p53 (Homo sapiens) (UniProt P04637); experiment: TOX21_p53_BLA_p4_ratio: Tox21 HCT-116 p53 Agonism Beta-lactamase Assay, Ratio, Phase 4 (AID 2283601)
Procedure, shortened: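 HCT116 cells carrying an inducible beta-lactamase reporter were plated at 4000 cells/well, rested 5 h, then exposed to compounds in DMSO (217-fold dilution) for 16 h at 37C. CCF4-AM substrate was loaded 2 h at room temperature; 460/530 nm emission ratio scored gain-of-signal versus DMSO.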

[12] = Tanguay_ZF_120hpf_YSE_legacy: (Legacy) Oregon State University Tanguay Lab 120 Hour Post-fertilization zebrafish Assay for Yolk Sac Edema (AID 2283634)
Procedure, shortened: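 Presence or absence of yolk sac edema was recorded at 120 hpf in surviving larvae. These were wild-type Tropical 5D embryos, chorion removed at 4 hpf, held in static exposure at 28C from 6 hpf with 0.64% DMSO vehicle.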

[13] = Tanguay_ZF_120hpf_AXIS_legacy: (Legacy) Oregon State University Tanguay Lab 120 Hour Post-fertilization zebrafish Assay for Body Axis Malformation (AID 2283635)
Procedure, shortened: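 Binary scoring of axis defects at 120 hpf under brightfield, fitted positive versus DMSO. Tropical 5D embryos, chorion removed by pronase at 4 hpf, were singly exposed in sealed, dark plates at 28C from 6 hpf; DMSO 0.64% final.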

[14] = Tanguay_ZF_120hpf_EYE_legacy: (Legacy) Oregon State University Tanguay Lab 120 Hour Post-fertilization zebrafish Assay for Eye Malformation (AID 2283636);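 note: binary presence or absence of eye malformation scored by brightfield in 120 hpf larvae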
Procedure, shortened: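 Dechorionated wild-type Tropical 5D zebrafish embryos were exposed statically from 6 hpf, one per well, to 120 hpf at 28C in sealed, foil-covered plates with 0.64% DMSO. Eye malformation was scored present/absent by brightfield microscopy against DMSO controls.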

[15] = Tanguay_ZF_120hpf_SNOU_legacy: (Legacy) Oregon State University Tanguay Lab 120 Hour Post-fertilization zebrafish Assay for Snout Malformation (AID 2283637)
Procedure, shortened: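 Tropical 5D wild-type zebrafish embryos, dechorionated with pronase at 4 hpf, were exposed singly from 6 hpf to 120 hpf statically at 28C in 0.64% DMSO. Snout malformation was scored present/absent by brightfield microscopy, fitted against DMSO.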

[16] = Tanguay_ZF_120hpf_JAW_legacy: (Legacy) Oregon State University Tanguay Lab 120 Hour Post-fertilization zebrafish Assay for Jaw Malformation (AID 2283638)
Procedure, shortened: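 Binary jaw-malformation call at 120 hpf by brightfield microscopy. Embryos (Tropical 5D strain, chorion removed at 4 hpf) were dosed statically at 6 hpf, one per well, at 28C with 0.64% DMSO. Embryos that died were not scored.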

[17] = molecular target: Cellular tumor antigen p53 (Homo sapiens) (UniProt P04637); experiment: TOX21_p53_BLA_p2_ratio: Tox21 HCT-116 p53 Agonism Beta-lactamase Assay, Ratio, Phase 2 (AID 2283592)
Procedure, shortened: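 Gain-of-signal p53 agonism was scored from the beta-lactamase FRET ratio (460/530 nm, 405 nm excitation) in HCT116 cells treated 16 h at 37C, 5% CO2, with DMSO serving as negative control and baseline.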

[18] = TOX21_p53_BLA_p5_viability: Viability Assessment in the Tox21 HCT-116 p53 Agonism Beta-lactamase Assay, Phase 5 (AID 2283600)
Procedure, shortened: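 After the 460/530 nm beta-lactamase measurement, the wells received an ATP-detection luciferase reagent; signal was read 30 min later at RT. Compound treatment lasted 16 h on cells pre-incubated 5 h post-seeding.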

[19] = Tanguay_ZF_120hpf_MORT_legacy: (Legacy) Oregon State University Tanguay Lab 120 Hour Post-fertilization zebrafish Assay for Mortality (AID 2283633)
Procedure, shortened: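 Static waterborne exposure from 6 to 120 hpf at 28C of single dechorionated wild-type (5D) embryos per well, 0.64% DMSO final. Death recorded present/absent by brightfield at 24 and 120 hpf.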

Measured: outcome

Sequence of Cellular tumor antigen p53 (Homo sapiens) (P04637 whole entry, looked up): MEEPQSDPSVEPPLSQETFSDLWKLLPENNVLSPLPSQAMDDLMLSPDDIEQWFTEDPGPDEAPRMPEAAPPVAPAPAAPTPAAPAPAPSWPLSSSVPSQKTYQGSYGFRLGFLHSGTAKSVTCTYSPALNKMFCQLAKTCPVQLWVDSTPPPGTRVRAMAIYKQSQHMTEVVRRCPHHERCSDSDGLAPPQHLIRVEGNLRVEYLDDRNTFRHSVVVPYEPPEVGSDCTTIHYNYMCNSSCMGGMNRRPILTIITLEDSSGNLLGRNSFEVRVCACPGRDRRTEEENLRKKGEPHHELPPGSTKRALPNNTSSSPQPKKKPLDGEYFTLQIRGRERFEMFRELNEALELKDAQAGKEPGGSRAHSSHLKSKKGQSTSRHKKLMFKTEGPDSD

CC/C(=C\C(=N/O)C(N)=O)C(C)[N+](=O)[O-] (configuration not stated)
not listed: [17] | [18] | [19]
inactive: all other assays above

CCOCCO
not listed: [8] | [14] | [16]
inactive: all other assays above

C=CC(=C)CCC=C(C)C
not listed: [15]
inactive: all other assays above

Clc1nc(Cl)c(Cl)c(Cl)c1Cl
not listed: [8] | [19]
inactive: all other assays above

COCCOCCOCCOC
not listed: [7] | [8] | [11] | [12] | [13] | [19]
inactive: all other assays above

O=C(O)CC(O)C(=O)O (configuration not stated)
inactive: all assays above

NC(=O)NO
not listed: [15]
inactive: all other assays above
